From PubChem BioAssay AID1159580 (chemical genetic matrix, 2015)
Among all 5,500 compounds or so, about 2,000 (36%) were called active. About 18% were inconclusive and are not listed. No stated cut-off is given here; in the data, active means normalized growth mostly below about 0.91 (no sharp cut-off); inconclusive means no clear call, values can overlap the other calls; inactive means mostly above about 0.92. The list shows a part of the results.

Test: chemical genetic growth profiling, strain panel (AID 1159580);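 further: tested at 20 µM; growth read once vehicle control cultures reached saturation at 30 °C; 1 = growth at the plate median or of vehicle wells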
Details: growth OD

Measured: normalized growth

NC[C@H]1O[C@H](OC2[C@@H](N)C[C@@H](N)[C@H](O[C@H]3O[C@H](CO)[C@@H](O)[C@H](N)[C@H]3O)[C@H]2O)[C@H](O)[C@@H](O)[C@@H]1O (some centres undefined)
inactive: S. cerevisiae deletion strains, locus YJR066W, strain TOR1, stronger effect = lower value 0.956 | S. cerevisiae deletion strains, locus YJR075W, strain HOC1, stronger effect = lower value 0.996 | S. cerevisiae deletion strains, locus YKL009W, strain mrt4, stronger effect = lower value 0.985 | S. cerevisiae deletion strains, locus YKL068W, stronger effect = lower value 0.986 | S. cerevisiae deletion strains, locus YKL085W, strain MDH1 (second series), stronger effect = lower value 0.98 | S. cerevisiae deletion strains, locus YKL085W, strain MDH1, stronger effect = lower value 0.98 | S. cerevisiae deletion strains, locus YKL160W, strain elf1, stronger effect = lower value 0.979 | S. cerevisiae deletion strains, locus YKR001C, strain vps1, stronger effect = lower value 0.994 | S. cerevisiae deletion strains, locus YKR026C, strain gcn3, stronger effect = lower value 0.998 | S. cerevisiae deletion strains, locus YKR091W, strain srl3, stronger effect = lower value 1.01 | S. cerevisiae deletion strains, locus YLL001W, strain dnm1, stronger effect = lower value 0.973 | S. cerevisiae deletion strains, locus YLL026W, stronger effect = lower value 1.01 | S. cerevisiae deletion strains, locus YLL041C, strain sdh2, stronger effect = lower value 0.999 | S. cerevisiae deletion strains, locus YLR027C, strain aat2, stronger effect = lower value 1.01 | S. cerevisiae deletion strains, locus YLR039C, strain RIC1, stronger effect = lower value 0.927 | S. cerevisiae deletion strains, locus YLR058C, strain SHM2, stronger effect = lower value 0.978 | S. cerevisiae deletion strains, locus YLR102C, strain apc9, stronger effect = lower value 0.984 | S. cerevisiae deletion strains, locus YLR113W, strain HOG1, stronger effect = lower value 1 | S. cerevisiae deletion strains, locus YLR221C, strain rsa3, stronger effect = lower value 1.01 | S. cerevisiae deletion strains, locus YLR258W, strain gsy2, stronger effect = lower value 1 | S. cerevisiae deletion strains, locus YLR262C, strain YPT6 (second series), stronger effect = lower value 0.994 | S. cerevisiae deletion strains, locus YLR262C, strain YPT6, stronger effect = lower value 1.04 | S. cerevisiae deletion strains, locus YLR268W, strain sec22, stronger effect = lower value 0.986 | S. cerevisiae deletion strains, locus YLR320W, strain mms22, stronger effect = lower value 0.987 | S. cerevisiae deletion strains, locus YLR330W, strain CHS5, stronger effect = lower value 0.993 | S. cerevisiae deletion strains, locus YLR342W, strain FKS1 (second series), stronger effect = lower value 1 | S. cerevisiae deletion strains, locus YLR342W, strain FKS1, stronger effect = lower value 0.995 | S. cerevisiae deletion strains, locus YLR357W, strain rsc2, stronger effect = lower value 0.979 | S. cerevisiae deletion strains, locus YLR370C, strain arc18, stronger effect = lower value 0.993 | S. cerevisiae deletion strains, locus YLR371W, strain rom2, stronger effect = lower value 0.981 | S. cerevisiae deletion strains, locus YLR384C, strain iki3, stronger effect = lower value 0.994 | S. cerevisiae deletion strains, locus YLR418C, strain cdc73, stronger effect = lower value 0.97 | S. cerevisiae deletion strains, locus YML016C, strain PPZ1, stronger effect = lower value 0.99 | S. cerevisiae deletion strains, locus YML032C, strain rad52, stronger effect = lower value 0.984 | S. cerevisiae deletion strains, locus YML120C, strain ndi1, stronger effect = lower value 0.999 | S. cerevisiae deletion strains, locus YML124C, strain tub3, stronger effect = lower value 0.984 | S. cerevisiae deletion strains, locus YMR058W, strain fet3, stronger effect = lower value 1 | S. cerevisiae deletion strains, locus YMR078C, strain ctf18, stronger effect = lower value 0.969 | S. cerevisiae deletion strains, locus YMR125W, strain sto1, stronger effect = lower value 0.973 | S. cerevisiae deletion strains, locus YMR129W, stronger effect = lower value 0.997 | S. cerevisiae deletion strains, locus YMR205C, strain PFK2, stronger effect = lower value 0.975 | S. cerevisiae deletion strains, locus YMR223W, strain ubp8, stronger effect = lower value 0.957 | S. cerevisiae deletion strains, locus YMR231W, strain pep5, stronger effect = lower value 0.993 | S. cerevisiae deletion strains, locus YMR263W, strain SAP30, stronger effect = lower value 0.999 | S. cerevisiae deletion strains, locus YMR307W, strain GAS1, stronger effect = lower value 1.03 | S. cerevisiae deletion strains, locus YNL067W, strain RPL9B, stronger effect = lower value 0.997 | S. cerevisiae deletion strains, locus YNL071W, strain lat1, stronger effect = lower value 0.998 | S. cerevisiae deletion strains, locus YNL153C, strain GIM3, stronger effect = lower value 0.993 | S. cerevisiae deletion strains, locus YNL183C, strain NPR1, stronger effect = lower value 0.969 | S. cerevisiae deletion strains, locus YNL209W, strain ssb2, stronger effect = lower value 0.996 | S. cerevisiae deletion strains, locus YNL233W, strain BNI4, stronger effect = lower value 0.993 | S. cerevisiae deletion strains, locus YNL248C, strain rpa49, stronger effect = lower value 0.988 | S. cerevisiae deletion strains, locus YNL250W, strain rad50, stronger effect = lower value 0.974 | S. cerevisiae deletion strains, locus YNL271C, strain bni1, stronger effect = lower value 0.978 | S. cerevisiae deletion strains, locus YNL298W, strain CLA4, stronger effect = lower value 0.97 | S. cerevisiae deletion strains, locus YNL307C, strain MCK1, stronger effect = lower value 0.971 | S. cerevisiae deletion strains, locus YNL322C, strain KRE1 (second series), stronger effect = lower value 0.986 | S. cerevisiae deletion strains, locus YNL322C, strain KRE1, stronger effect = lower value 0.996 | S. cerevisiae deletion strains, locus YNR049C, strain mso1, stronger effect = lower value 0.992 | S. cerevisiae deletion strains, locus YNR052C, strain pop2, stronger effect = lower value 0.973 | S. cerevisiae deletion strains, locus YOL006C, strain TOP1, stronger effect = lower value 0.968 | S. cerevisiae deletion strains, locus YOL012C, strain htz1 1.24 | S. cerevisiae deletion strains, locus YOL147C, strain pex11, stronger effect = lower value 0.982 | S. cerevisiae deletion strains, locus YOR001W, strain rrp6, stronger effect = lower value 1.02 | S. cerevisiae deletion strains, locus YOR061W, strain CKA2, stronger effect = lower value 0.989 | S. cerevisiae deletion strains, locus YOR069W, strain VPS5, stronger effect = lower value 0.989 | S. cerevisiae deletion strains, locus YOR070C, strain gyp1, stronger effect = lower value 0.998 | S. cerevisiae deletion strains, locus YOR080W, strain dia2, stronger effect = lower value 1 | S. cerevisiae deletion strains, locus YOR083W, strain WHI5, stronger effect = lower value 0.988 | S. cerevisiae deletion strains, locus YOR106W, strain vam3, stronger effect = lower value 0.976 | S. cerevisiae deletion strains, locus YOR136W, strain idh2, stronger effect = lower value 0.984 | S. cerevisiae deletion strains, locus YOR144C, strain elg1, stronger effect = lower value 0.987 | S. cerevisiae deletion strains, locus YOR184W, strain ser1, stronger effect = lower value 0.971 | S. cerevisiae deletion strains, locus YOR231W, strain MKK1, stronger effect = lower value 0.983 | S. cerevisiae deletion strains, locus YOR265W, strain rbl2, stronger effect = lower value 1 | S. cerevisiae deletion strains, locus YOR270C, strain vph1, stronger effect = lower value 1.02 | S. cerevisiae deletion strains, locus YOR290C, strain snf2, stronger effect = lower value 0.949 | S. cerevisiae deletion strains, locus YOR316C, strain cot1, stronger effect = lower value 0.98 | S. cerevisiae deletion strains, locus YPL051W, strain arl3, stronger effect = lower value 0.992 | S. cerevisiae deletion strains, locus YPL078C, strain atp4, stronger effect = lower value 0.992 | S. cerevisiae deletion strains, locus YPL106C, strain sse1, stronger effect = lower value 0.998 | S. cerevisiae deletion strains, locus YPL240C, strain hsp82, stronger effect = lower value 0.987 | S. cerevisiae deletion strains, locus YPL256C, strain CLN2, stronger effect = lower value 0.994 | S. cerevisiae deletion strains, locus YPR119W, strain clb2, stronger effect = lower value 0.977 | S. cerevisiae deletion strains, locus YPR141C, strain kar3, stronger effect = lower value 0.962 | S. cerevisiae deletion strains, locus YPR163C, strain tif3, stronger effect = lower value 0.978 | S. cerevisiae deletion strains, locus YPR167C, strain met16, stronger effect = lower value 0.981 | S. cerevisiae deletion strains, strain wtn01, stronger effect = lower value 0.989 | S. cerevisiae strains, strain wild type, stronger effect = lower value 0.995
